Lamin A splicing – qHTS Assay for Modulators of Lamin A Splicing; HeLa LMNA splicing GFP/RFP minigene ratio, 48 h; 200,000 compounds, 0.01% hits; Potency, µM (top dose mostly 46.1 µM), inactives show at the highest dose ratio change, negative = inhibition, usual class: inhibitors; active = well fitted inhibition curve with a large enough effect in the signal ratio, with a control signal flat, not every such curve was filed as active; inconclusive = small, poorly fitted or top-dose-only effect, or effect the other way, or a change in a side signal; the % refers to the signal ratio; also: potency is read from the fitted curve at half-maximal effect
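S3 HeLa cells stably expressing lamin A-EGFP splicing minigene plus DsRed2, 600 cells/well, 48 h compound exposure at 37C. Laser-scanning cytometry; analysed as GFP (500-530 nm)/RFP (575-640 nm) total intensity ratio; 0.5% DMSO vehicle.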
Luc counter – Counterscreen for Luciferase (Kinase-Glo TM) Inhibition | Potency, µM (doses to about 38.3 µM), without a hit: at the top dose activity change, negative = inhibition, hits mostly inhibitors | Kinase-Glo luciferase, ATP luminescence, 8 min | 200,000 compounds, 0.28% hits; active = well fitted inhibition curve with a large enough effect; inconclusive = small, poorly fitted or top-dose-only effect; also: potency is read from the fitted curve at half-maximal effect; nearly all actives have a fitted effect of over 60% in size
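Light output from Kinase-Glo luciferase with luciferin and 10 uM ATP in 50 mM imidazole pH 7.2, KCl, MgCl2, Tween 20, BSA; compound pin-delivered, 8-min ambient incubation, then luminescence read.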
PNC inhibitor – High Content Assay for Compounds that inhibit the Assembly of the Perinucleolar Compartment | PC3M PTB-GFP, PNC prevalence imaging, 16 h; hits give low values | 140,000 compounds, 3.1% hits | AID 2417, 2010 | activity change (PNC), negative = inhibition, % at 10 µM;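 active = readout at or below -70, meaning at least 70% loss of cells showing the perinucleolar compartment, a nuclear body marking cancer cells; inconclusive = readout between -30 and a set limit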;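 also: plate controls were DMSO wells for no effect and camptothecin positive control wells for full effect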
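Compounds are pinned in duplicate onto adhered PC3M cells stably expressing GFP-tagged PTB and incubated 16 h at 37 C. Cells are then fixed, nuclei stained with Hoechst, and PNC-positive cells counted.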
ALDH1A1 inh – qHTS Assay for Inhibitors of Aldehyde Dehydrogenase 1 (ALDH1A1); Aldehyde dehydrogenase 1A1 (Homo sapiens), P00352; AID 1030, 2008; Potency, µM (doses to about 75.3 µM), for inactives: top-dose activity, negative = inhibition, usual class: inhibitors; Purified ALDH1A1, NADH fluorescence, propionaldehyde substrate; 220,000 compounds, 7.3% hits;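 also: potency is read from the fitted curve at half-maximal effect; plate controls were no enzyme wells and a reference inhibitor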
Target sequence (P00352 whole entry, looked up): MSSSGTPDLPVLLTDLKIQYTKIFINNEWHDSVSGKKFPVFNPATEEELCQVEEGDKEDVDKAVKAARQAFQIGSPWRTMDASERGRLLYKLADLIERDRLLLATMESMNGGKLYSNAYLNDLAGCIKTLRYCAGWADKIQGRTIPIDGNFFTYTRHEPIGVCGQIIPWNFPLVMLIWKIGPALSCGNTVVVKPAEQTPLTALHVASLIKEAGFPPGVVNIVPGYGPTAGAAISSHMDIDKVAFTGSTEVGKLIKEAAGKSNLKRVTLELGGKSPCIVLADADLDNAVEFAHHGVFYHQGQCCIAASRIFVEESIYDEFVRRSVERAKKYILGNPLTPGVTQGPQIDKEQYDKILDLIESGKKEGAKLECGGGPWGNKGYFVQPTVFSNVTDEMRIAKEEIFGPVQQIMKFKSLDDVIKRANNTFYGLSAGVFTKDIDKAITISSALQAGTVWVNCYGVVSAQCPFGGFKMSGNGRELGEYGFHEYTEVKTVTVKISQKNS
HPGD inh – qHTS Assay for Inhibitors of HPGD (15-Hydroxyprostaglandin Dehydrogenase) | 15-hydroxyprostaglandin dehydrogenase [NAD(+)] (Homo sapiens), P15428 | purified HPGD, NADH fluorescence kinetic, PGE2 substrate | Potency, µM, inactives show top-dose activity change, negative = inhibition, hits mostly inhibitors | 150,000 compounds, 4.3% hits | AID 894, 2007; also: potency is read from the fitted curve at half-maximal effect
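20 nM HPGD preincubated 15 min at room temperature with compound in 50 mM Tris-HCl pH 8, 0.01% Tween 20. Started with 1 mM NAD+ and 30 uM prostaglandin E2; NADH fluorescence (360/450 nm) read 5 times over 30-s intervals, last minus first.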
* hit, by the source's call; ? = inconclusive; . = no result given; ! = a repeat was not active; [ ] = remark or other dose. Compounds with a hit are over-represented: about 10% of the library has one in this group of screens. Unless noted, calls follow the shape of the dose curve; as a rule, active = well fitted inhibition curve with a large enough effect (not every such curve was filed as active); inconclusive = small, poorly fitted or top-dose-only effect, or another doubt; inactive = no such curve, though single readings can be large or run the other way. Unless noted, % is scaled to controls: 0 for no effect and ±100 for the full control effect.

SMILES	Lamin A splicing	Luc counter	PNC inhibitor	ALDH1A1 inh	HPGD inh
Brc1cccc(CNCc2cccs2)c1	9%	-2%	-89*	8%	-11%
CCC/C=C(\CCC)C(NS(=O)(=O)c1cccs1)c1ccc(C(=O)OC)cc1 (centres undefined)	.	-1%	.	-14%	-11%
CCOc1ccc(NC(=O)C(C)Sc2nc3ncccc3o2)cc1 (centres undefined)	18%[46 µM]	.	.	.	.
O=C(N/N=C\c1ccc(-c2ccc([N+](=O)[O-])cc2)o1)C1COc2ccccc2O1 (centres undefined)	?	-7%	?	0%	20µM*
COc1ccc2nc(NC3=NCCC3)sc2c1	3%	-5%	65	8%	-8%
CCSc1nnc(NC(=O)c2cccc(OCc3c(C)noc3C)c2)s1	?	-2%	-111*	?	25µM*
CNC(=S)Nc1cc(C(F)(F)F)ccc1Cl	12%	0%	-86*	4%	-7%
COc1cccc(C(=O)NCC(=O)OCC(=O)Nc2ncc(Cl)cc2Cl)c1	-4%[9.22 µM]	-4%	.	1%	.
CC(=C\c1ccccc1)/C=C1/SC(=S)N(C(C(=O)O)C(C)C)C1=O (centres undefined)	?	5%	.	-5%	.
C[C@@H]1[C@H](O)[C@@H](C)/C=C/C=C/C=C/C=C/C=C/C=C/C=C/[C@H](O[C@@H]2O[C@H](C)[C@@H](O)[C@H](N)[C@@H]2O)C[C@@H]2O[C@](O)(C[C@@H](O)C[C@@H](O)[C@H](O)CC[C@@H](O)C[C@@H](O)CC(=O)O[C@H]1C)C[C@H](O)[C@H]2C(=O)O	?	.	.	-15%	-10%
CC(=O)c1cccc(Nc2ncnc3c2cnn3-c2cccc(Cl)c2)c1	-6%[46 µM]	.	.	.	.
O=S(=O)(NCC1CCCO1)c1ccc(S(=O)(=O)N2CCc3ccccc3C2)cc1 (centres undefined)	-8%	6%	-107*	13%	-4%
COCCn1c(=O)c(-c2cccs2)nc2cnc(OC)nc21	-10%	.	.	?	.
Cc1nc2sccn2c(=O)c1CCN1CCC(=C(c2ccc(F)cc2)c2ccc(F)cc2)CC1	?	0%	-115*	-6%	-25%
CCOC(=O)C1=C(c2ccccc2)OC(N)=C(C#N)C1c1ccncc1 (centres undefined)	.	1%	.	?	.
Cc1cccc(NC2SC(=O)N(c3ccccc3)C2=O)c1 (centres undefined)	-8%	2%	11	1.3µM*	-5%
O=C(NCc1ccc2c(c1)OCO2)c1cc(-c2ccccn2)nc2ccccc12	?	-1%	.	1.3µM*	.
CCc1ccc(C2CC(c3ccco3)=NN2S(C)(=O)=O)cc1 (centres undefined)	13%[0.0737 µM]	11µM*	41	?	-4%
CC(CCc1ccccc1)NC(=O)c1ccc(NC(=O)c2cccc(Br)c2)cc1 (centres undefined)	7%	2%	-113*	-5%	-14%
COc1cc(OC)cc(C(=O)NCC(=O)OC2CCOC2=O)c1 (centres undefined)	0%	0%	-5	6%	-3%
O=C(O)[C@@H](O)[C@@H](O)[C@H](O)[C@H](O)CO	?	-5%[7.66 µM]	.	3%[13.5 µM]	-4%
Cc1ccc(C)c(NC(=O)C(c2ccccc2)N2CCOCC2)c1 (centres undefined)	.	8%	.	16µM*	.
CC(C)C[C@H](NC(=O)[C@H](CCC(N)=O)NC(=O)[C@H](CCCCN)NC(=O)[C@H](CCC(N)=O)NC(=O)[C@@H](N)CCC(=O)O)C(=O)N[C@@H](CCC(N)=O)C(=O)O	.	.	.	6%	.
O=C(Nc1ncnc2sc3c(c12)CCCCC3)c1ccco1	-10%	0%	-124*	11%	?
COc1ccc(NC(=O)Cn2cc(S(=O)(=O)Cc3ccccc3)c3ccccc32)c(OC)c1	-12%	3%	16	?	-5%
SMILES	Lamin A splicing	Luc counter	PNC inhibitor	ALDH1A1 inh	HPGD inh
CCN(CC)CCNC(=O)c1c(O)c2cc(OC)c(OC)cc2[nH]c1=O	-10%	2%	-119*	?	-28%
Cc1ccc(-n2nnnc2SCC(=O)N2CC(=O)Nc3ccccc32)cc1	-9%	0%	?	11µM*	?
Cc1[nH]nc2c1C(c1ccccc1F)NC2=O (centres undefined)	1%	1%	-103*	3%	-9%
O=S(=O)(NC1CC2CCC1C2)c1ccc2c(c1)OCCO2 (centres undefined)	?	-4%	11	?	-19%
Nc1ncnc2c1c(I)cn2C1OC(CO)C(O)C1O (centres undefined)	?	-5%	.	8.9µM*!	-8%
Cc1noc(C)c1C(=O)N1CCC2(CC1)CN(c1ccccc1)C2	.	-6%	.	4%	-2%
Cc1cc(OC(=O)c2ccco2)c2c(C)cc(=O)oc2c1	7%	-2%	?	?	-12%
CC(=O)Nc1nnc(SCC(=O)NCC2CCCO2)s1 (centres undefined)	7%	-4%	-100*	?	-17%
COc1cccc(CN(C)C(=O)c2ccc(S(=O)(=O)N3CCCC3)cc2)c1OC	?	-2%	10	11µM*	-5%
CCOC(=O)c1sc2nc3c(cc2c1N)C(=O)CC(C)(C)C3	-7%	0%	14	0.5µM*	-9%
N#Cc1ccc(NC(=O)COC(=O)C2Cc3ccccc3CN2C(=O)c2ccccc2)cc1 (centres undefined)	?	-2%	-98*	5%	-12%
Cc1cc(C)c2[nH]c(=O)c(CN(Cc3nnnn3C3CCCC3)C3CCCCC3)cc2c1	10%	-2%	6	18µM*	-8%
COc1cccc(NC(=O)Cc2csc(COc3cccc(C)c3)n2)c1	1%[46 µM]	.	.	.	.
Cc1ccc(NC(=O)c2ccc(Nc3c([N+](=O)[O-])cc([N+](=O)[O-])cc3[N+](=O)[O-])cc2)cc1	?	-1%	-16	0.56µM*	-7%
Cc1ccc(C(=O)NCC(c2ccc3c(c2)OCO3)N2CCN(C)CC2)cc1C (centres undefined)	15%[46 µM]	.	.	.	.
O=C(C1CCN(CCCc2ccccc2)CC1)N1CCCCC1	-4%	-4%	63	14µM*	-18%
COC(=O)c1ccc(NC(=O)NCCn2nnc3cc(S(=O)(=O)N(C)C)ccc32)cc1	-2%[46 µM]	.	.	.	.
C=CCn1c(-c2ccc(S(=O)(=O)N3CCOCC3)cc2)csc1=Nc1ccccc1	15%[0.0737 µM]	-2%	46	?	-18%
Fc1cccc(-c2cc3nc4c(c(N5CCOCC5)n3n2)CCCC4)c1	?	-7%	-91*	?	?
CCCCOc1ccc(-c2nnn(CC(=O)NCc3ccco3)n2)cc1	-17%	-1%	18	-4%	-12%
O=C(O)c1ccc(N2C(=O)Nc3ccccc3N2O)cc1	.	.	.	-6%	.
COc1ccc(C2C(C(=O)O)CC(=O)N2c2ccc(OC)cc2)cc1 (centres undefined)	-5%	3%	-14	4%	0%
CC(=O)Nc1ccc2nc(-c3ccncc3)[nH]c2c1	9%	-1%	-17	?	?
Cc1nc(N2CCOCC2)c2nc(-c3ccccc3)n(CC(C)(C)CN(C)C)c2n1	.	0%	.	?	?
NC(N)=O	?	-1%	.	7%	-8%
CCOc1ccccc1C1CC(=O)Nc2cc3c(cc21)OCCO3 (centres undefined)	-9%	16%	-86*	-9%	-22%
COc1ccc(CNC(=O)CSCc2c(F)cccc2Cl)cc1	.	-5%	.	2.2µM*	.
